Screening data (PubChem BioAssay)
Pf Dd2 inh – qHTS Primary assay for Inhibitors of Plasmodium falciparum Dd2 growth in vitro; P. falciparum Dd2 growth, SYBR Green, 72 h; 4.3% of 120,000 active; AID 1347417, 2020; Potency, µM (series often up to 28.9 µM), without a hit: at the top dose activity, negative = inhibition, actives largely listed as inhibitors; active = well fitted inhibition curve with a large enough effect;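 note: plate controls were DMSO vehicle for no effect and reference drug for full effect; nearly all actives have a fitted effect of over 65% in size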
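Readout: SYBR Green fluorescence, 485 nm excitation, 535 nm emission, after ~16 h lysis at 37C. Before that, Dd2-infected red cells (2.5% hematocrit) grew 72 h with compound, 29 uM top final concentration.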
Active calls of the source: *; i = inactive; ! = not active in a repeat; [ ] = another dose, or the depositor's remark. Shown is part of a subset that was picked to be rich in hits. Potency is the fitted concentration of half-maximal effect.

SMILES	Pf Dd2 inh
COc1ccc(NC(=O)c2ccc3c(c2)OCCN(C2CCC2)C3)cn1	11.2µM*
CCCc1nc(C(=O)N(C)Cc2cnn(-c3ccccc3C)c2)cs1	1.8%
COCCn1nnnc1C1CC2(CCOCC2)C(=O)N1Cc1ccc(OC(C)C)cc1 (configuration not stated)	-1.8%
CC(C)CCN1CCOc2cc(C(=O)Nc3ccccc3)ccc2C1	-14.0%[44.1 µM]
COc1ccc(C)cc1NC(=O)N1CCC(N2CC3CC(C2)[C@H]2CCCC(=O)N2C3)CC1 (some centres not stated)	-10.0%
COCCNC(=O)CN1CCCc2nc(C3CC3)ncc2C1=O	18.6%
O=C(CN1CC2CC(C1)[C@H]1CCCC(=O)N1C2)N1CCOCC1 (some centres not stated)	3.0%
CC1=C(c2ccc(C)c(C)c2)S(=O)(=O)N=C1N1CCC(C(=O)NCc2ccccc2C)CC1	i
Cc1nc2c(c(-c3ccc(Cl)cc3)n1)CCN(C(=O)c1ccc(Cl)nc1)CC2	-21.2%
Cc1cccc(N2C(=O)N(Cc3cc(=O)n4ccccc4n3)c3ccccc3S2(=O)=O)c1	i
O=C(c1nc(-c2ccccc2)c2ccccn12)N1CCN(c2ncccn2)CC1	-6.1%
CCOc1ccc(S(=O)(=O)c2cn(Cc3cc(C)ccc3C)c3ccc(OCC)cc3c2=O)cc1	10µM*
COc1ccc(NC(=O)C(=O)NCCc2ccccc2)cc1OC	28.2%
COc1ccc(CCNC(=O)CCn2c(=O)c3ccccc3n(CC(=O)Nc3cc(Cl)ccc3C)c2=O)cc1OC	i
CN(C)c1cccc(Oc2nnnn2[C@H]2CO[C@H]3[C@@H]2OC[C@@H]3NC(=O)c2ccccc2)c1	i
O=C(Nc1ccc(Cl)cc1)N1CCC2(C1)C(=O)N(CCc1ccccc1)c1ccccc12 (configuration not stated)	4.47µM*
O=C(NC1CCCCCC1)c1nnn2cc(-c3ccccc3)[nH]c(=O)c12	-22.7%
CN(CC1CCOC1)C(=O)c1ccc(F)c(Cl)c1 (configuration not stated)	25.9%[5.79 µM]
O=C(NCc1cccnc1Oc1ccccc1F)c1cnc2ccccn12	-24.3%
CC(C)(C)C1CCC2(CC1)NC(=O)N(CC(=O)NC1CCc3ccccc31)C2=O (configuration not stated)	-22.4%
COc1ccc(-c2nc(-c3ccccc3)nc3c2CN(C(=O)c2ccc(C(F)(F)F)cc2)CC3)cc1	8.91µM*
Cc1noc(-c2ccccc2Cl)c1C(=O)NCCC(c1ccccc1)c1ccccc1	-5.1%
Cc1nc(-c2cn(C3CCCN(C(=O)c4c(F)cccc4F)C3)nn2)no1 (configuration not stated)	i
O=C(NCc1cccc(Cl)c1)c1cnc2c(c1)N(C(=O)CCc1ccccc1)CCC2	10.6%[44.1 µM]
COc1ccc(NCc2cc3cc4c(cc3n(CC(=O)Nc3cc(C)cc(C)c3)c2=O)OCO4)cc1	-5.9%
SMILES	Pf Dd2 inh
Cc1ccc(C)c(N2CCN(C(=O)CCc3conc3-c3ccccc3)CC2)c1	-7.7%
CC(=O)N1CCCC1c1nc2ccccc2n1Cc1cc(C)ccc1C (configuration not stated)	-2.2%
CC1(c2ccccc2)N(Cc2ccccc2C#N)C(=O)OC12CCN(C(=O)Cc1ccccn1)CC2 (configuration not stated)	i
COC(=O)c1cccc(NC(=O)C2CCc3sc(C(=O)N(C)C)cc3C2)c1 (configuration not stated)	i
CN(Cc1ccccc1)Cc1nc2c(n1Cc1ccccc1)C(=O)N(Cc1ccccc1C#N)CCN2	10µM*
COc1ccccc1CC(=O)N1CCCN(CCc2ccccc2)c2ccccc21	7.94µM*
COc1cccc(Cn2c(=O)n(CC3CCC(C(=O)N4CCCCC4)CC3)c(=O)c3sccc32)c1 (configuration not stated)	10µM*
CN(Cc1ccccc1)Cc1cn([C@H]2CO[C@H]3[C@@H]2OC[C@@H]3NC(=O)NC2CCCCC2)nn1	i
Cc1ccc(C(=O)NC2CCN(c3cc(-c4ccc(F)cc4)[nH]n3)CC2)cc1C	i
O=C(c1cn2c(n1)CN(C(=O)c1ccccc1F)CC2)N1CCOCC1	19.8%
CCOc1ccc(N2CC(c3nc4ccccc4n3CCOc3ccccc3OC)CC2=O)cc1 (configuration not stated)	12.6µM*
CCc1nc2c(c(-c3ccc(Cl)cc3)n1)CCN(C(=O)c1ccc(OC)cc1)CC2	i
CCc1ccccc1NC(=O)Cn1c(=O)c(-c2noc(C)n2)c2n(c1=O)CCCCC2	i
Cc1noc2c(N(C)C)cc(-c3ccsc3)nc12	20.4%[44.1 µM]
CS(=O)(=O)NC1CCN(c2cc(C3CC(N)C3)nc(N)n2)CC1 (configuration not stated)	0.1%
O=C(NC1CCCN(CCc2ccccc2)C1)c1ccccc1-c1ncn[nH]1 (configuration not stated)	-17.1%
COc1cc2c(=O)c(C(=O)c3ccc(C)c(C)c3)cn(Cc3ccccc3)c2cc1OC	12.6µM*
CC(C)NC(=O)N[C@H]1CCN2C(=O)c3cc(-c4ccsc4)ccc3NC(=O)[C@@H]2C1	12.6µM*
N#Cc1ccccc1Cn1nnc2c(=O)[nH]c(C3CCCN(S(=O)(=O)c4ccc(F)cc4)C3)nc21 (configuration not stated)	i
COc1ccc(C2c3[nH]c4ccc(OC)cc4c3CCN2C(=O)Nc2ccccc2)cc1 (configuration not stated)	6.31µM*
CCOc1ccc(C(=O)N2C[C@@H](COC)[C@H](C(N)=O)C2)cc1	-0.9%
O=C1NC2(CCN([S+](=O)([O-])c3ccccc3)C2)COc2ccccc21 (configuration not stated)	5.9%
CC(C)(C)OC(=O)N1CCC(c2c(C(=O)N3CCN(C(=O)c4ccco4)CC3)cnn2-c2ccccc2Cl)CC1	11.2µM*
Cc1ccc(C)c(NC(=O)CN2C(=O)NC3(CCCCC3)C2=O)c1	15.2%
Cc1ccc(N2CC(c3noc(-c4nccc5ccccc45)n3)CC2=O)cc1 (configuration not stated)	i
SMILES	Pf Dd2 inh
CC(=O)N1CC2(CCCN2C(=O)CCC(=O)O)Cc2ccccc21 (configuration not stated)	18.5%
CCOC(=O)c1ccccc1NC(=O)N(C(C)C)C1CCN(C(C)=O)CC1	-8.2%
OC1(CN2CCN(c3nccs3)CC2)CCCNC1 (configuration not stated)	-3.7%
CCN1C(=O)C2(CCN(S(=O)(=O)Cc3ccc(Cl)cc3)CC2)c2ccccc21	i
CC(=O)NCCC(=O)N1Cc2ccccc2CC2(CCCN(CC3CCOCC3)C2)C1 (configuration not stated)	2.1%
Cc1ccc2nc3n(c2c1)[C@@H](CNCc1ccccc1)COC3	i
O=C(CSc1nc2c([nH]c3ccccc32)c(=O)n1-c1ccc(F)cc1)Nc1ccc2c(c1)OCO2	11.2µM*
O=c1[nH]c(N2CCOCC2)nc2c1CCN(Cc1cc(F)cc(F)c1)CC2	-2.0%[5.79 µM]
NCc1cccc(-c2cncnc2)c1	6.4%[44.1 µM]
CC(=O)N1CCc2cc(Br)cc(S(=O)(=O)N3CCC(C(=O)N(C)c4cc(C)ccc4C)CC3)c21	-9.3%
COc1ccc(-c2cc(C[C@H]3CNCC[C@H]3CC(=O)N3CCN(c4ccccc4OC)CC3)no2)cc1	-25.7%
Cn1ncc(C(=O)N2CCN(c3ccccc3)CC2)c1C1CCN(C(=O)OC(C)(C)C)CC1	i
CC1=C[C@@H](CNc2ccccn2)[C@H](C(C)C)C[C@H]1Cc1nnc(-c2cncn2C)o1	5.62µM*
O=C(NCCc1nccs1)c1cn(CCN2CCNCC2)nn1	-2.0%
COCc1cc(=O)n(CC(=O)Nc2cc(OC)cc(OC)c2)c(N2CCOCC2)n1	i
CCN1c2cc(C(=O)Nc3cccc(OC)c3)ccc2C(=O)N2CCCCCC21 (configuration not stated)	i
Cc1ccc(C2c3c(-c4ccccc4O)n[nH]c3C(=O)N2CCc2ccccc2)cc1 (configuration not stated)	10µM*
CC(C)CCN1CCC(N2CCN(C(=O)c3ccccc3Br)CC2)C1=O (configuration not stated)	-15.3%
CN1CC2(CCN(Cc3ccc4cc[nH]c4c3)CC2)CC1C(=O)N1CCOCC1 (configuration not stated)	-9.2%
COc1cccc(C(=O)N2CCCN(c3cc(-c4ccc(Cl)cc4)[nH]n3)CC2)c1OC	-16.2%
